Screen size: about 1,300 compounds; fewer than 10 were called active. These entries were drawn from the full list. Unmarked numbers belong to inactive results. No rule for the calls is given here.

Sequence of N-formyl peptide receptor 2 (Homo sapiens) (P25090 whole entry, looked up): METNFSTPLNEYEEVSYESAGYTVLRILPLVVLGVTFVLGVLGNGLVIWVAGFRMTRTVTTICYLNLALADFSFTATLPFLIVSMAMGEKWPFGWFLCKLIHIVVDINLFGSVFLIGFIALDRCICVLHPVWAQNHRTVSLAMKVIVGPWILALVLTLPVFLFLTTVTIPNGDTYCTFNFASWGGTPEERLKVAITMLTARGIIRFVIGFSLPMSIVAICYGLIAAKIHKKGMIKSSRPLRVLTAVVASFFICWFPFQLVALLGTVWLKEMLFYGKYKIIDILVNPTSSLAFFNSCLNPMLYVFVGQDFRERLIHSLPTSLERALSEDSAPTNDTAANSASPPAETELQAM

The experiment concerns the target N-formyl peptide receptor 2 (Homo sapiens) (UniProt P25090). In words: FPRL1 fluorescent ligand binding inhibitors, primary screen, selectivity assay for FPR ligand SAR project, cell-based, flow cytometry, HTS counterscreen (AID 725). The note with it: FPRL1-expressing cells, hits give high values, concentration not given here.
In the case of `CCc1cc2c(=O)c(-c3ccc4c(c3)OCO4)c(C(F)(F)F)oc2c(CN(C)C)c1O`, the inhibition was -3%. Take `O=C(C1=C(O)C(=O)N(CCN2CCOCC2)C1c1cccs1)c1ccco1` (centres undefined): the inhibition is -2%. Take `CC(c1cccs1)N(Cc1ccco1)C(=S)Nc1ccccc1Cl` (centres undefined): the inhibition is 10.4%. On to `COc1ccc(C2SCC(=O)N2c2ccccc2)cc1` (centres undefined), for which the inhibition was 0%. For `Cc1cccc(C(=O)N2c3ncnn3C(c3ccccc3)CC2c2ccccc2)c1` (centres undefined), the inhibition was -15.7%.

As to `CCOC(=O)c1c(NC(=O)c2ccccc2Cl)sc2c1CCC2`, the inhibition is 0%. With `CCCCn1c(=O)c2c(nc3n2CCN3Cc2ccco2)n(C)c1=O` the figure was -0.5%. As for `O=C(C(c1ccccc1)N1Cc2ccccc2C1=O)N1CCCCCC1` (centres undefined), the inhibition is 1.9%. Turning to `O=C1C(=O)N(Cc2cccnc2)C(c2ccc(F)cc2)/C1=C(\O)c1ccccc1` (centres undefined), the inhibition was 6.7%. As for `COC(=O)c1c(NC(=O)c2ccc(F)cc2)sc2c1CCC2`, the figure is -10.9%. Regarding `CCOC(=O)c1c(NC(=O)c2ccc(OC)cc2)sc(C)c1C`, the inhibition was -3.8%.

Regarding `Cc1ccc(/C(O)=C2/C(=O)C(=O)NC2c2ccc3c(c2)OCO3)cc1` (centres undefined), the inhibition was 1.1%. As for `CN1CCC2(CC1)N=C(c1ccccc1)C(=S)N2C(=O)c1ccc(Cl)cc1`, the figure is -2%; as for `O=C1C(=O)N(c2cccc(C(F)(F)F)c2)C(c2ccccc2[N+](=O)[O-])/C1=C(\O)c1ccccc1` (centres undefined), -1.4%; as for `CN1C(=O)c2ccccc2C(C(=O)N2CCCC2)C1c1cccs1` (centres undefined), -3%. With `CCOC(=O)c1c(NC(=O)c2ccccc2)sc2c1CCC(C)C2` (centres undefined) the figure was -3.5%.

Consider `CCOC(=O)C(CC)Oc1ccc2c(=O)c(-c3ccc(OC)c(OC)c3)c(C(F)(F)F)oc2c1` (centres undefined), for which the inhibition is 7.8%. With `CCc1ccc(Oc2c(C(F)(F)F)oc3c(CN4CCOCC4)c(O)ccc3c2=O)cc1` the figure was -5.8%. Consider `Cc1ccc(OC(=O)c2ccc(N3C(=O)c4cccc(N)c4C3=O)cc2)cc1C`, for which the inhibition was -3.5%. With `Cc1cc(C)n(Cc2c(C(=O)N3CCC(C)CC3)noc2C)n1` the figure was 18.2%; with `Cc1cc(C)c(NC(=O)CSc2nncn3c2cc2oc(C)cc23)c(C)c1`, 13.3%; with `COc1cccc(Cn2c(=S)[nH]c3c(oc4ccccc43)c2=O)c1`, 3%. As for `Nc1nonc1-c1nc2ccccc2n1CC(=O)Nc1ccccc1Cl`, the figure is -1.8%; as for `Cc1cc(C)nc(/N=C(/NC(=O)c2ccccc2)Nc2cccc(Cl)c2)n1`, -4.7%.

As usually defined, the inhibition is the change of the read-out against control, counted positive when it falls.
